Bioassay records from PubChem BioAssay.
An excerpt weighted towards active compounds, which were near 2.3% of everything screened.
GLD-1 RNA inh = GLD-1-TGE RNA interaction inhibition (C. elegans). Q17339. 0.44% of 320,000 active. purified GLD-1 + fluorescein TGE RNA, fluorescence polarization. AID 2280. inhibition, % at 5.96 µM;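 active = percent inhibition above a per-plate cutoff, the plate mean of test compounds plus 3 SD, cut at about 30% in these data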;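 also: 0% = DMSO wells with GLD-1 and probe and 100% = wells lacking GLD-1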
Mcl1 Noxa PPI = Mcl-1/Noxa interaction inhibition | TR-FRET Mcl-1/Noxa peptide binding, 2 h | inhibition, % at 21.7 µM | 1.5% of 220,000 active | AID 1022;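 active = compounds that cut the protein-peptide binding signal by more than 50% relative to plate controls in a single-dose test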;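 also: His-tagged Mcl-1 with rhodamine Noxa BH3 peptide and terbium anti-His antibody; 0% = Mcl-1 plus Noxa peptide wells and 100% = peptide-only wells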
Target sequence (Q07820 whole entry, looked up): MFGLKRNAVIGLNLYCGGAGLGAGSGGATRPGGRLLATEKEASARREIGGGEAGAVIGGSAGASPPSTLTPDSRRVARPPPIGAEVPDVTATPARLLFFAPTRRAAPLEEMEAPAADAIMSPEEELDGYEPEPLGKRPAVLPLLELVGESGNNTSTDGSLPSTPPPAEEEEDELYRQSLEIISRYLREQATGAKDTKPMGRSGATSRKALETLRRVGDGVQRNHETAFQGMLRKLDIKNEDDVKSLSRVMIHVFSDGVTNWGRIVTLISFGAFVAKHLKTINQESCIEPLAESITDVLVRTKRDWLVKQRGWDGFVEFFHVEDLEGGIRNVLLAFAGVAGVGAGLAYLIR
Bcl-xL primary = blocks human Bcl-xL binding to Bim BH3 peptide; 0.7% of 320,000 active; Q07817; GST-Bcl-xL / FITC-Bim BH3 peptide fluorescence polarization; AID 2129; inhibition, % at 10.9 µM;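 active = inhibition above the mean of all tested compounds plus 3 SD, cutoff set per campaign, cut at about 30% in these data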;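 also: 0% = DMSO wells and 100% = unlabeled Bim-BH3 peptide competitor; inhibitors lower millipolarization by displacing the labeled peptide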
Target sequence (Q07817 whole entry, looked up): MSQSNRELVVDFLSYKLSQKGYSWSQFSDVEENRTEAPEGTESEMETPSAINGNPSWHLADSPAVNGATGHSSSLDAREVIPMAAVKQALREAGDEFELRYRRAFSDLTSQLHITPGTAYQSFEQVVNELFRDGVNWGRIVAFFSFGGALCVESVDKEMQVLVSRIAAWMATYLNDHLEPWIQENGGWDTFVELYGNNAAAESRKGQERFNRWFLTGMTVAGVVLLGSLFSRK
Mcl1-Bid inh = Mcl-1/Bid interaction inhibition; TR-FRET Mcl-1/Bid-Dy647 peptide binding, 1536-well; inhibition, % at 21.7 µM; 0.97% of 220,000 active;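 active = compounds that cut the binding signal by more than half at the single screening dose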;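 also: His-tagged Mcl-1 with europium anti-His antibody binding Bid BH3 peptide; 0% = Mcl-1 plus peptide wells and 100% = peptide-only wells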
Bim-Mcl-1 = inhibitors of Bim-Mcl-1 interaction, human. inhibition, % at 10 µM. Bead-based flow cytometry, Bim peptide-Mcl-1 binding. Q07820. 0.1% of 190,000 active; in the data active = inhibition above about 40%;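 also: 0% = no compound tracer wells and 100% = peptide blocker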
MCL1 BIM primary = disrupts human MCL1 binding to BIM-BH3 peptide; Q07820; inhibition, % at 10.9 µM; 0.68% of 320,000 active; GST-MCL1 / FITC-Bim-BH3 fluorescence polarization;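 active = inhibition above the mean inhibition of all tested compounds plus 3 SD, set per campaign, cut at about 40% in these data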;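 also: 0% = DMSO wells and 100% = unlabeled Bim-BH3 peptide control; higher means more loss of mP so more displacement of Bim peptide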
The depositor's hits bear a star; nt = no result given; + = active, no number; ! = not active in a repeat.

SMILES | GLD-1 RNA inh | Mcl1 Noxa PPI | Bcl-xL primary | Mcl1-Bid inh | Bim-Mcl-1 | MCL1 BIM primary
CCCOc1ccc(Cc2nn3c(=O)/c(=C/c4ccco4)sc3nc2=O)cc1 | 2.6 | 74.5* | 16.1 | -0.1 | -4.0 | 18.3
CCc1ccc2c(COn3nnc4ccc(S(=O)(=O)N(C)C)cc43)cc(=O)oc2c1 | 6.4 | 11.9 | -0.4 | 52.7* | -9.0 | -5.1
COc1cc(C(=O)Nc2ccc(N(C)C)cc2)c([N+](=O)[O-])cc1OC | 6.6 | 69.2* | -0.1 | -27.4 | 1.0 | -3.9
COc1ccc(CCNc2nc(-c3cccnc3)cs2)cc1OC | 5.8 | 11.0 | 5.0 | 90.2* | -5.0 | 4.0
COc1ccc(CCNC(=O)C2CCN(S(=O)(=O)N3CCCCCC3)CC2)cc1OC | 0.9 | 2.7 | 3.2 | 2.4 | 1.0 | -1.1
O=C1C(=Cc2cccn2-c2ccccc2)C(=O)c2ccccc21 | 105.0* | 102.0* | 40.8* | 72.7* | 4.0 | 42.2*
N#C/C(=C\C=C\c1ccccc1[N+](=O)[O-])C(=O)NC1CCCCC1 | -3.5 | 12.6 | 5.2 | 0.8 | -6.0 | 5.1
COc1cc2c(cc1NC(=O)CSc1nccn1C)oc1ccccc12 | 6.2 | 56.6* | -5.8 | -3.5 | 0.0 | -2.7
O=C(CN1CCN(c2ccc(O)cc2)CC1)Nc1ccc(SC(F)F)cc1 | 7.6 | 70.1* | 27.3 | -63.6 | -2.0 | 23.9
CCCCNC(=O)C1CC(c2ccccc2[N+](=O)[O-])=NO1 (stereo unspecified) | -0.1 | -4.4 | -6.5 | 7.5 | 0.0 | -11.1
CC(=O)c1ccc(OCC(O)CN2CCN(Cc3ccc4c(c3)OCO4)CC2)cc1 (stereo unspecified) | 2.5 | 27.8 | -1.5 | 52.1*! | 0.0 | 5.1
CN1CCN(CCC(=O)Nc2cccc(F)c2)CC1 | -2.4 | 9.9 | -4.8 | -6.3 | 0.0 | -2.4
O=C(Nc1ccc2c(c1)OCCO2)C1CCN(C(=O)c2ccc(Cl)cc2)CC1 | 2.8 | 20.3 | 1.0 | -26.4 | -3.0 | -8.9
CCCCCCn1nc(C(=O)Nc2nc3c(s2)CCCC3)c2ccccc2c1=O | 5.2 | 25.3 | -2.3 | 9.9 | 45.0* | 0.4
O=C(Nc1n[nH]c(C(F)(F)F)n1)C1CC1 | 6.1 | 3.7 | -1.0 | -3.7 | 43.0* | 5.0
Cc1cccc(NC(=O)c2cccs2)n1 | 2.5 | 78.3* | 4.6 | -4.8 | 5.0 | 4.2
O=C(Nc1ccc2oc(-c3cccnc3)nc2c1)c1ccc2c(c1)OCCO2 | -8.2 | 52.5* | -50.1 | 40.5 | 11.0 | -66.9
COC(=O)/C=C(\C)N=Nc1c(O)[nH]c2ccccc12 | 5.5 | 51.6* | 5.7 | 34.0 | nt | 0.5
COc1ccc(-c2nc(=S)c3c(n2Cc2cccnc2)CC(C)(C)OC3)cc1 | 5.0 | -1.1 | 6.1 | -95.2 | nt | 17.8
CCc1nc(C)ccc1OCC(=O)O | 4.0 | 20.1 | -1.7 | 22.1 | -1.0 | -7.7
N#CC1(C#N)C(C(N)=O)C1c1ccccc1 (stereo unspecified) | 0.9 | 5.4 | 0.7 | -30.9 | -1.0 | -0.2
Cc1cccn2c(=O)c3cc(C#N)c(=NC(=O)c4ccccc4)n(Cc4ccco4)c3nc12 | 20.2 | nt | 34.7* | nt | nt | 31.1
COc1cc(OC)c(NC(=O)CCCn2c(=O)oc3ccccc32)cc1Cl | -5.0 | -9.3 | -4.1 | -31.9 | 0.0 | -7.6
O=C(Nc1ccc(N2CCCC2)cc1)C(Cl)c1ccccc1 (stereo unspecified) | 0.2 | 55.6* | 19.5 | -69.3 | 0.0 | 10.9
Cc1ccc(C)n1-c1cccc(C(=O)O)c1 | 14.4 | 98.9* | 25.7 | 88.4* | 13.0 | 70.7*
SMILES | GLD-1 RNA inh | Mcl1 Noxa PPI | Bcl-xL primary | Mcl1-Bid inh | Bim-Mcl-1 | MCL1 BIM primary
Cc1ccc(-c2cc(C(=O)NC3=NCCS3)c3cc(Br)ccc3n2)o1 | -1.1 | 102.0* | 13.0 | 51.3* | 8.0 | 23.6
COc1ccc(/C=C2/SC(=O)N(CCC(=O)Nc3ccc(S(=O)(=O)Nc4nccs4)cc3)C2=O)cc1 | 4.8 | 96.0* | 3.2 | 41.5 | -8.0 | -7.1
COc1cc(CN2CCC(C(=O)NC3CCCC3)CC2)cc(Br)c1O | 0.6 | 17.3 | -5.6 | 50.7* | 0.0 | 6.9
Cc1ccc(S(=O)(=O)Nc2c(O)c3ccccc3oc2=O)cc1C | 2.8 | nt | 1.6 | nt | nt | 2.7
O=C(CNC(=O)Cc1ccccc1)NCC(=O)OCc1ccccc1 | 3.4 | -8.7 | 0.9 | -20.1 | 0.0 | 3.8
CNC(=O)c1c(NC(=O)c2ccc(S(=O)(=O)N3CCCc4ccccc43)cc2)sc2c1CCN(C)C2 | -50.6 | 7.8 | -50.0 | -23.7 | nt | -97.6
COc1ccc2c3c(cccc13)OC2=O | -0.1 | nt | 0.3 | nt | nt | -0.7
COC(=O)C1=CN(CC2CCCO2)C=C(C(=O)OC)C1c1ccsc1 (stereo unspecified) | 6.0 | 0.4 | 2.2 | 95.5* | 0.0 | 5.0
CNc1cnn(-c2ccccc2)c(=O)c1Cl | 1.6 | 9.6 | 7.6 | -11.9 | -2.0 | 7.4
O=c1c2ccccc2sc2nc(C3CCCCC3)n(Cc3ccco3)c(=O)c12 | nt | -30.0 | nt | 66.7* | 4.0 | nt
Cc1cc(N2CC(C)OC(C)C2)n2cc(-c3ccccc3)nc2n1 (stereo unspecified) | 4.3 | 34.2 | -1.5 | 80.2* | 0.0 | -2.9
COC(=O)N/N=C/c1cc(N=Nc2ccccc2)ccc1O | 7.1 | -14.5 | 2.9 | -15.3 | nt | 7.2
Cc1ccc(C(=O)N/C(=C\c2ccc(-c3ccccc3[N+](=O)[O-])o2)C(=O)NCCCN2CCOCC2)cc1 | 18.4 | nt | 31.7* | nt | nt | 27.3
CCCc1[nH]nc2c1C1(CCN(C(=O)OCc3ccccc3)CC1)C(C#N)=C(N)O2 | -4.4 | 2.8 | 1.7 | -16.5 | 1.0 | 5.5
Fc1ccc(NC(=S)N/N=C/c2cccc(Br)c2)c(F)c1 | 1.9 | -1.4 | 3.4 | 97.2* | -2.0 | 2.7
O=C(N/N=C/c1ccco1)c1cccc(N2Cc3ccccc3C2)c1 | 6.0 | 75.2* | 10.3 | -7.1 | 0.0 | 20.5
COCC(=O)Nc1ccc(N2CCOCC2)c(S(=O)(=O)Nc2ccc(OC)cc2)c1 | 0.9 | nt | nt | nt | nt | nt
O=C(Nc1ccc(-c2cn3ccsc3n2)cc1)C1COc2ccccc2O1 (stereo unspecified) | -8.3 | 14.9 | -1.6 | -15.5 | 2.0 | -6.5
COc1cc(/C=c2\sc3nc(-c4ccncc4)nn3c2=O)ccc1OC(C)=O | nt | 70.4* | nt | 49.9 | -4.0 | nt
COc1ccccc1N1CCN(CC(=O)c2c(C)[nH]c3ccccc23)CC1 | 0.2 | -8.5 | -1.8 | 75.7* | -2.0 | -5.4
CC(=O)Oc1ccc(NC(=O)CSc2ccccc2)cc1 | 2.9 | 74.5* | 0.7 | 7.8 | 0.0 | 2.3
CC(C)c1ccc(OCC(=O)N2CCCCCC2)c(Br)c1 | 7.8 | -2.2 | -2.4 | -4.8 | -1.0 | 1.8
O=C(Nc1cccc(C(F)(F)F)c1)c1cc2ncc(Br)cn2n1 | 2.0 | 22.4 | 4.2 | -22.3 | 1.0 | 0.8
CNC(=O)Nc1ccc2nc(C)oc2c1 | 1.9 | 4.1 | 5.6 | -19.3 | nt | 8.9
CCCn1c(C)nc2c(c1=O)c1nc3ccccc3nc1n2CCC1=CCCCC1 | 10.1 | 11.5 | 21.1 | 6.2 | 0.0 | 15.9
COc1ccc(NC(=O)CCNC(=O)Cn2cnc3sc4c(c3c2=O)CCCC4)c(OC)c1 | 0.1 | nt | 0.6 | nt | nt | -2.7
Cc1ccc(-c2cc(-c3ccccc3)c(C#N)c(N)n2)o1 | 23.9 | 64.6* | 25.8 | 18.9 | -4.0 | 25.7
